The text below walks through data of PubChem BioAssay (Tox21).

Structures are written as SMILES. Records with an inconclusive call do not appear. Active and inactive are the calls of the source. Unless noted, the call rests on the fitted dose curve; in most records, active means well fitted curve in the direction sought with a large enough effect in the repeat runs; inconclusive means weak or mixed curves; inactive means no such curve, though single readings can be large; an effect the other way counts as inactive or inconclusive.

Test [1] is described as follows: qHTS assay to identify aromatase inhibitors - cell viability counter screen (AID 743084;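 further: cells stimulated with testosterone during compound exposure; nearly all actives have a fitted effect of over 55% in size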). (In general: qHTS replaces the single test concentration by a dilution series.)
The target of test [2] is Aryl hydrocarbon receptor (Homo sapiens) (UniProt P35869). The test is described as follows: qHTS assay to identify small molecule that activate the aryl hydrocarbon receptor (AhR) signaling pathway (AID 743085). Further: nearly all actives have a fitted effect of over 15% in size. Further: potency means the concentration at half of the fitted maximal effect.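 On activation: HG2L7.5c1 human HepG2 liver cells with stably integrated DRE-driven firefly reporter; series mostly up to about 70 µM.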 In short, it runs like this:
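Compounds were tested in HepG2 hepatocellular carcinoma cells harbouring a stably integrated luciferase gene under control of 20 DREs. Increased reporter signal after 24 h treatment at 37C was taken as AhR activation.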

Test [3] is described as follows: qHTS assay to identify small molecule antagonists of the peroxisome proliferator-activated receptor gamma (PPARg) signaling pathway - cell viability counter screen (AID 743194). Further: nearly all actives have a fitted effect of over 55% in size. To be noted: Potency: co-treated with 50 nM rosiglitazone. The essentials:
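Cytotoxicity counter screen in PPARg-bla HEK293H cells, same wells as reporter assay. Compounds plus 50 nM rosiglitazone (final) for 17 h at 37 C, then viability read by CellTiter-Glo luminescence.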

The nature of test [4]: qHTS assay for small molecule activators of the heat shock response signaling pathway - cell viability counter screen (AID 743209). Further: nearly all actives have a fitted effect of over 50% in size. Further: potency means the concentration at half of the fitted maximal effect. In short, it runs like this:
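Cytotoxicity counter screen run in the same wells as the heat-shock bla reporter assay: HeLa HSE-bla cells, 5 h compound exposure at 37 C, viability read by CellTiter-Glo luminescence.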

Test [5] can be described thus: qHTS assay for small molecule activators of the heat shock response signaling pathway (AID 743210; active means well fitted activation curve with a large enough effect in the signal ratio in the repeat runs, with a control signal flat, not every such curve was filed as active; the % refers to the signal ratio;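 further: HeLa cells with beta-lactamase reporter driven by heat shock elements; series mostly up to about 63 µM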). The essentials:
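Following overnight attachment, HSE-bla HeLa cells received test compounds for 5 h at 37 C; beta-lactamase activity was then detected via FRET substrate fluorescence.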

A short description of test [6]: qHTS assay to identify small molecule agonists of the peroxisome proliferator-activated receptor delta (PPARd) signaling pathway - cell viability counter screen (AID 743211). Further: nearly all actives have a fitted effect of over 55% in size. The essentials: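 Counter screen for cytotoxicity run in parallel with the PPARd reporter screen. Beta-lactamase reporter HEK293H cells exposed to compounds 17 h; ATP-based CellTiter-Glo luminescence quantified viability.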

Test [7] has as its target Peroxisome proliferator-activated receptor delta (Homo sapiens) (UniProt Q03181). The test is described as follows: qHTS assay to identify small molecule agonists of the peroxisome proliferator-activated receptor delta (PPARd) signaling pathway (AID 743212; calls by dose curve). In short, it runs like this: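 Tox21 library screened in GeneBLAzer PPARd UAS-bla HEK293H cells. After compound treatment at 37 C, a FRET-based beta-lactamase substrate was applied for 2 h and fluorescence recorded.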

A short description of test [8]: qHTS assay to identify small molecule antagonists of the farnesoid-X-receptor (FXR) signaling pathway - cell viability counter screen (AID 743221; active means well fitted cell-killing curve with a large enough effect in the repeat runs, not every such curve was filed as active; further: nearly all actives have a fitted effect of over 50% in size). In short, it runs like this: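 Multiplexed counter screen: viability of FXR-bla HEK 293T cells under agonist stimulation by chenodeoxycholic acid (50 uM, final) and test compound for 16 h at 37 C, measured by CellTiter-Glo luminescence in the reporter wells.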

Test [9] is described as follows: qHTS assay to identify small molecule that activate the aryl hydrocarbon receptor (AhR) signaling pathway - cell viability counter screen (AID 743086).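 Further: HepG2 liver cells carrying the AhR DRE luciferase reporter; series mostly up to about 70 µM; nearly all actives have a fitted effect of over 45% in size.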 The essentials: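 HepG2-AhR-luc (HG2L7.5c1) cells, 4000/well, treated 24 h at 37 C with compound; viability measured as CellTiter-Fluor fluorescence after 30 min in the same wells as the luciferase read.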
Test [10] concerns the target Peroxisome proliferator-activated receptor gamma (Homo sapiens) (UniProt P37231). The test is described as follows: qHTS assay to identify small molecule agonists of the peroxisome proliferator-activated receptor gamma (PPARg) signaling pathway (AID 743094; active means well fitted activation curve with a large enough effect in the signal ratio in the repeat runs, not every such curve was filed as active; the % refers to the signal ratio). The essentials:
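Agonist activity was taken from a beta-lactamase reporter (FRET substrate, 1 h at room temperature) in HEK293H cells carrying a PPARg UAS-bla construct. Compounds in DMSO were incubated 17 h at 37C after a 5 h cell pre-incubation.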

Test [11] shares this target. The test is described as follows: qHTS assay to identify small molecule antagonists of the peroxisome proliferator-activated receptor gamma (PPARg) signaling pathway (AID 743191; calls by dose curve; further: nearly all actives have a fitted effect of over 30% in size; further: potency means the concentration at half of the fitted maximal effect). In short, it runs like this:
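GeneBLAzer PPARg UAS-bla HEK293H cells, 5 h post-plating, exposed to compounds 17 h at 37C. LiveBLAzer B/G FRET substrate added for 1 h at room temperature; beta-lactamase reporter read by fluorescence intensity.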

Test [12] is described as follows: qHTS assay for small molecule agonists of the antioxidant response element (ARE) signaling pathway (AID 743202; active means well fitted activation curve with a large enough effect in the signal ratio in the repeat runs, not every such curve was filed as active; the % refers to the signal ratio). The essentials:
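HepG2 ARE-bla cells; 16 h treatment at 37 C; FRET-based beta-lactamase fluorescence read after 2 h substrate incubation at room temperature.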

Test [13] in a line: qHTS assay for small molecule agonists of the antioxidant response element (ARE) signaling pathway - cell viability counter screen (AID 743203; calls by dose curve; further: nearly all actives have a fitted effect of over 55% in size; further: potency means the concentration at half of the fitted maximal effect). The essentials: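 Viability counter screen: CellTiter-Glo luminescence, read after 30 min at room temperature, in ARE-bla HepG2 wells. Compound exposure lasted 16 h at 37C/5% CO2, following a 5 h pre-incubation of the cells after plating.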

Test [14] in a line: qHTS assay to identify small molecule antagonists of the peroxisome proliferator-activated receptor delta (PPARd) signaling pathway - cell viability counter screen (AID 743213). Further: nearly all actives have a fitted effect of over 50% in size. In short, it runs like this: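 Luminescence from CellTiter-Glo, added after the bla read and incubated 30 min at room temperature, gives viability of HEK293H PPARd-bla cells exposed to compounds for 17 h at 37 C with 300 nM L165041.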

Test [15] in a line: qHTS assay to identify small molecule agonists of the farnesoid-X-receptor (FXR) signaling pathway - cell viability counter screen (AID 743218). Further: nearly all actives have a fitted effect of over 45% in size. The essentials: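 Viability counter screen in the same wells: CellTiter-Glo luminescence, 30 min room-temperature incubation, measured after the beta-lactamase read. Cells were GeneBLAzer FXR-UAS-bla HEK 293T, compound-treated 16 h at 37C.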

Test [16] has as its target Vitamin D3 receptor (Homo sapiens) (UniProt P11473). Briefly: qHTS assay to identify small molecule agonists of the vitamin D receptor (VDR) signaling pathway (AID 743222; calls by dose curve). The essentials: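 Agonist mode, beta-lactamase reporter: fluorescence from LiveBLAzer B/G FRET substrate (2 h, room temperature) read after 16 h compound treatment at 37 C of VDR-bla cells, which were pre-incubated 4 h after seeding.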

Test [17] has as its target Peroxisome proliferator-activated receptor delta (Homo sapiens) (UniProt Q03181). The test is described as follows: qHTS assay to identify small molecule antagonists of the peroxisome proliferator-activated receptor delta (PPARd) signaling pathway (AID 743215; active means well fitted inhibition curve with a large enough effect in the signal ratio in the repeat runs, not every such curve was filed as active; the % refers to the signal ratio;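 further: cells stimulated with agonist L165041 at 300 nM final during compound exposure; series mostly up to about 62 µM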). The essentials:
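Agonist L165041 (300 nM final) added with compound to PPARd-bla HEK293H UAS-bla reporter cells; 17 h incubation at 37 C. Read-out: LiveBLAzer FRET substrate, 2 h at room temperature, fluorescence intensity.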

In test [18] the target is Bile acid receptor (Homo sapiens) (UniProt Q96RI1). The test is described as follows: qHTS assay to identify small molecule antagonists of the farnesoid-X-receptor (FXR) signaling pathway (AID 743217; active means well fitted inhibition curve with a large enough effect in the signal ratio in the repeat runs, not every such curve was filed as active; the % refers to the signal ratio). The essentials:
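Antagonist mode: chenodeoxycholic acid at 50 uM final stimulates a UAS-driven beta-lactamase reporter in HEK 293T FXR-bla cells during 16 h, 37C compound exposure. Read-out is FRET substrate fluorescence after 2 h at room temperature.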

For test [19] the target is unchanged. Briefly: qHTS assay to identify small molecule agonists of the farnesoid-X-receptor (FXR) signaling pathway (AID 743220; active means well fitted activation curve with a large enough effect in the signal ratio in the repeat runs, not every such curve was filed as active; the % refers to the signal ratio). The essentials: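 FXR-UAS-bla HEK 293T cells carrying a UAS-driven beta-lactamase reporter were plated for 5 h at 37C/5% CO2, then exposed to DMSO-dissolved Tox21 10K compounds for 16 h at 37C. A LiveBLAzer B/G FRET substrate was loaded for 2 h at room temperature before fluorescence reading.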

For test [20], the target named is Vitamin D3 receptor (Homo sapiens) (UniProt P11473). Briefly: qHTS assay to identify small molecule antagonists of the vitamin D receptor (VDR) signaling pathway (AID 743223; active means well fitted inhibition curve with a large enough effect in the signal ratio in the repeat runs, not every such curve was filed as active; the % refers to the signal ratio). In short, it runs like this: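 Cells carrying a VDR-driven beta-lactamase reporter (VDR-bla) were co-treated with compound and 3 nM final 1alpha,25-dihydroxyvitamin D3 for 16 h at 37C; reporter activity was measured as FRET substrate fluorescence after 2 h at room temperature.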
Chain of Vitamin D3 receptor (Homo sapiens) (P11473 whole entry, looked up): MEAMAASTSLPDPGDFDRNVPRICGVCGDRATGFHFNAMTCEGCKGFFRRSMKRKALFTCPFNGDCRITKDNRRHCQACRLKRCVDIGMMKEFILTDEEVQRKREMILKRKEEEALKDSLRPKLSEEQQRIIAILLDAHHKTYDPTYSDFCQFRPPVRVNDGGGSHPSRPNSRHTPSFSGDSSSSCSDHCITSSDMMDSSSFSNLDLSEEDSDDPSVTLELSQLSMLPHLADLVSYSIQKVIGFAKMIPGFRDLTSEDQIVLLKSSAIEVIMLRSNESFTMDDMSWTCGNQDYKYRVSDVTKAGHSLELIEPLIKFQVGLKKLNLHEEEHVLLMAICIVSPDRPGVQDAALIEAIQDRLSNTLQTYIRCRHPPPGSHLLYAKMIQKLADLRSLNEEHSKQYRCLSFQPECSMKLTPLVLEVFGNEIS

Chain of Peroxisome proliferator-activated receptor gamma (Homo sapiens) (P37231 whole entry, looked up): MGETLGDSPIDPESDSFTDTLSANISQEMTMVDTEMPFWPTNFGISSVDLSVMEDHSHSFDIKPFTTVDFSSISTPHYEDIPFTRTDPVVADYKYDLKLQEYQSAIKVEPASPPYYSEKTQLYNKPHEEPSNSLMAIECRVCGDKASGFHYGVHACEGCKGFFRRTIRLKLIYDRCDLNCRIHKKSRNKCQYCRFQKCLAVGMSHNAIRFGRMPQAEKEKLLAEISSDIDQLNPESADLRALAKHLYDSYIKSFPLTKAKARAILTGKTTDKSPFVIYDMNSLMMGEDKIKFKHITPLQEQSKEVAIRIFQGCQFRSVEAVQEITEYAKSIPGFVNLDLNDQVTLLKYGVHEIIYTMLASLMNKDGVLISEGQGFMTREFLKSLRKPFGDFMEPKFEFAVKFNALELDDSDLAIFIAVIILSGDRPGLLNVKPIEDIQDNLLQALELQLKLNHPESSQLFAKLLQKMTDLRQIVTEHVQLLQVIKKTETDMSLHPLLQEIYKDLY
Chain of Aryl hydrocarbon receptor (Homo sapiens) (P35869 whole entry, looked up): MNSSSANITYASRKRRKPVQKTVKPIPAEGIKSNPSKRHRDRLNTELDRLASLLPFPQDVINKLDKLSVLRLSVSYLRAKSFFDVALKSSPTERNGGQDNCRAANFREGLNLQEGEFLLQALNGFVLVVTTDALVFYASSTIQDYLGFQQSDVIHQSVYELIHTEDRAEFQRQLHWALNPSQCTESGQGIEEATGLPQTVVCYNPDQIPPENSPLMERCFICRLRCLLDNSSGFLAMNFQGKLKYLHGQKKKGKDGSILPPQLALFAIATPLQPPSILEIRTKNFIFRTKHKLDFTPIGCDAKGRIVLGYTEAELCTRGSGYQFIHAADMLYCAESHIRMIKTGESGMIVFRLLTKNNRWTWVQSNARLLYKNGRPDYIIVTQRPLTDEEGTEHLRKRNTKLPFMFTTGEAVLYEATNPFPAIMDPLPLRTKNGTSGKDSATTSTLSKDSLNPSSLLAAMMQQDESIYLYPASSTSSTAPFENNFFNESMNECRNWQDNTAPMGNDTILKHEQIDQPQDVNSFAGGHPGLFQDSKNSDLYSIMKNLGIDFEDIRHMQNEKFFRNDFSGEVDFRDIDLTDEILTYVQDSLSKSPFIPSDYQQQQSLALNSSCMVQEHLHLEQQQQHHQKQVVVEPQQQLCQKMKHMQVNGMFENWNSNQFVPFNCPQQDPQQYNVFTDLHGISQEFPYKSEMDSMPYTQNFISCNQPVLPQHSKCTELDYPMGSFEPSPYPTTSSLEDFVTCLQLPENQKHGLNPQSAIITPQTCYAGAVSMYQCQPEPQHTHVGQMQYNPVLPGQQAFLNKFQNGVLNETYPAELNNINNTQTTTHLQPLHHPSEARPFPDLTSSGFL
Chain of Bile acid receptor (Homo sapiens) (Q96RI1 whole entry, looked up): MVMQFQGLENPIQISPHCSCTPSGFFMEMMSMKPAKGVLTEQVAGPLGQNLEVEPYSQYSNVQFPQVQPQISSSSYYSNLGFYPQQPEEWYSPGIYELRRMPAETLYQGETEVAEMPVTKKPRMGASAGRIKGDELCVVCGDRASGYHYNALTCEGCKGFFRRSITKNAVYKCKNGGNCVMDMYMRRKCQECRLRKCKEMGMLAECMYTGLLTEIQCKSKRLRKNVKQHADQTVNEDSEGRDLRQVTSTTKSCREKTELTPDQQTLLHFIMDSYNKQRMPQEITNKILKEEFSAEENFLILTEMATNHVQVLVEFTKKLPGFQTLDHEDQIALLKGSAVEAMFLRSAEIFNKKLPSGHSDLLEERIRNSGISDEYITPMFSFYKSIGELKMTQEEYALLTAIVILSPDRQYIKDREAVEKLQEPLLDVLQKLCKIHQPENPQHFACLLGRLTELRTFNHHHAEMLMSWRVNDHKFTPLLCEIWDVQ
Chain of Peroxisome proliferator-activated receptor delta (Homo sapiens) (Q03181 whole entry, looked up): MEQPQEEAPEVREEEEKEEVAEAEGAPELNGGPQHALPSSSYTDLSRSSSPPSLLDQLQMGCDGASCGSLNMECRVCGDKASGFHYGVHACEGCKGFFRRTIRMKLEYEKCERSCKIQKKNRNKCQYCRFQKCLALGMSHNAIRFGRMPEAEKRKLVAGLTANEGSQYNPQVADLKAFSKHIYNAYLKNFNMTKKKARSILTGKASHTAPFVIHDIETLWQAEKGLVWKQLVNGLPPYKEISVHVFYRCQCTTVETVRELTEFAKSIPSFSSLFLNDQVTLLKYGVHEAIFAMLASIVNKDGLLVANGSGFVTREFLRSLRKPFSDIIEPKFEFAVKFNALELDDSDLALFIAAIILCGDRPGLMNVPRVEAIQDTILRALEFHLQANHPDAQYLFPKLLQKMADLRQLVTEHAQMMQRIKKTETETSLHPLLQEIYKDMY

For the compound `COCCOCCO`, the Potency result in test [1], in [2], in test [3], in [4] and in test [6] was “inactive” each time. For the same compound, the result in test [5] and in [7] was inactive.
Consider `CC(C)(C)C(O)C(Oc1ccc(Cl)cc1)n1cncn1` (stereo not given), for which the Potency entry in [1], in [3], in test [4] and in test [8] was “inactive” each time. Besides, the Potency in test [2] was 18.6 µM (active).
In the case of `CCOP(=O)(OCC)SCCSCC`, the Potency entry in test [1], in test [9], in [10], in test [11], in [3] and in test [12] was “inactive” in each case. Also, the Potency result in test [13], in test [4], in test [6], in test [14], in test [15] and in [8] was “inactive” each time. In addition, the result in test [5] and in [16] was inactive.
Regarding `CCOC(=O)COc1cc(-c2nn(C)c(OC(F)F)c2Cl)c(F)cc1Cl`, the Potency entry in test [1], in test [9], in [10], in test [11], in test [12] and in [13] was “inactive” throughout. Further, the Potency result in test [4], in test [6], in test [14], in test [17] and in test [8] was “inactive” each time. The compound was classed as inactive in test [7] and in [16].
For the compound `CN(N=O)c1ccc([N+](=O)[O-])cc1`, the Potency result in test [1], in [9], in test [10], in [11], in [3] and in test [12] was “inactive” in each case. Further, the Potency result in test [13], in test [4], in test [6], in test [14], in test [18] and in test [8] was “inactive” in each case. The outcome in test [5], in [19], in test [16] and in test [20] was inactive.
As for `CCC(COC(=O)c1cc(OC)c(OC)c(OC)c1)(c1ccccc1)N(C)C` (stereo not given), the Potency result in [1], in test [2], in test [3], in test [13], in test [4] and in test [6] was “inactive” each time. Moreover, the Potency entry in test [14] and in test [8] was “inactive” throughout. Further, the outcome in [5], in [7] and in test [16] was inactive.
For the compound `CC(C)(OO)c1ccccc1`, the Potency result in [1], in test [9], in [10], in [11], in test [3] and in [6] was “inactive” each time. For the same compound, the Potency result in test [14], in test [17], in [18] and in test [8] was “inactive” each time. In addition, the Potency in test [13] is 61.1 µM (active); in test [4], 49 µM (active). Moreover, the result in [7], in [19] and in test [16] was inactive.
As to `CCCCOC(=O)c1ccccc1C(=O)OCc1ccccc1`, the Potency result in test [1], in [9], in test [10], in [3], in test [12] and in test [13] was “inactive” each time. Further, the Potency entry in test [4], in test [6] and in test [8] was “inactive” throughout. Besides, the outcome in [5] and in test [7] was inactive.
In the case of `CC(C)N(C(=O)COc1nnc(C(F)(F)F)s1)c1ccc(F)cc1`, the Potency entry in test [1], in [9], in test [10], in test [3], in test [13] and in [15] was “inactive” in each case. Further, in [8], the Potency result was “inactive”. In addition, the Potency in [11] is 7.76 µM (active). For the same compound, the outcome in [7] and in test [19] was inactive.
As to `C/C=C/C=O`, the Potency entry in [1], in [9], in test [10], in [11], in [3] and in [13] was “inactive” each time. Moreover, the Potency result in test [4], in test [6], in [14], in [15] and in [8] was “inactive” throughout. Further, the call in [5] and in test [16] was inactive.
For `CCOP(=S)(OCC)Oc1cc(Cl)c(Br)cc1Cl`, the Potency entry in test [1], in test [9], in [10], in [11], in test [13] and in test [4] was “inactive” each time. For the same compound, the Potency entry in test [8] was “inactive”. Further, the compound was classed as inactive in test [5], in [7], in [19] and in [16].
Regarding `COC(=O)c1cncn1C(C)c1ccccc1` (stereo not given), the Potency entry in test [1], in test [9], in test [10], in test [11], in test [3] and in test [12] was “inactive” in each case. Also, the Potency entry in [13], in [4], in test [6], in test [14], in [17] and in test [15] was “inactive” each time. Moreover, in test [8], the Potency result is “inactive”. In addition, the result in test [5], in test [7] and in test [20] was inactive.
Consider `c1cc2ccc3cccc4ccc(c1)c2c34`, for which the Potency entry in [1], in [2], in test [4] and in test [8] was “inactive” in each case.
As for `C=CC[C@]1(O)CC[C@H]2[C@@H]3CCC4=CC(=O)CCC4=C3C=C[C@@]21C`, the Potency entry in test [1], in test [13], in test [4], in test [6], in test [14] and in test [15] was “inactive” throughout. Also, the Potency entry in [8] is “inactive”. Further, the Potency in [2] is 5.96 µM (active). In [5], the outcome was inactive.
